About 83,000 compounds went through this panel and 20% of them were active in at least one assay; those are over-represented in the sample as a whole.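 Testing used 96-well plates and a 48-hour single-concentration exposure. Example: -40 means 40% of the starting cells died.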 A number with no mark means an inactive call. Calls of active or inactive are those of the source. Rule for the calls: active = growth percent below 10; inactive = the rest.

These results are taken from PubChem BioAssay (NCI).

The experiment deals with HL-60(TB) leukemia. Kind of experiment: NCI-60 one-dose screen, 48 h (100 = growth as untreated, 0 = no growth, -100 = all killed). The conditions noted are these: 10 µM unless noted.
With `COc1ccc(N=Nc2c(N)nn3c(-c4ccc([N+](=O)[O-])cc4)ccnc23)cc1`, the growth was 85.7%. The result for `C[C@@H]1CN(c2ccc3ncc(C#Cc4cncc(C(=O)Nc5ccc(CN6CCN(C)CC6)c(C(F)(F)F)c5)c4)n3n2)C[C@@H](C)O1` reads -53.6% (active); that for `NS(=O)(=O)c1ccc(Nc2nc(N/N=C/c3cc(Br)c(O)c(Br)c3)nc(Nc3ccccc3)n2)cc1`, 47.3%.

With `CN(C)c1nc(NCCNS(=O)(=O)c2ccc(C3=Nc4c(N)nc(N)nc4NC(c4ccc(Cl)cc4)C3)cc2)nc(N2CCOCC2)n1` (centres undefined), the growth was 28.1%. To `COc1ccc(-c2cc(-c3ccccc3)c(C#N)c(=O)[nH]2)cc1S(N)(=O)=O` belongs 142%; to `O=C1NC(=S)S/C1=C\c1cn(-c2ccccc2)nc1-c1ccc([N+](=O)[O-])cc1`, 9.92% (active). Take `CCCSc1nnc(-c2c(C)nc3sccn23)o1`: the growth was 98.3%. The result for `Fc1ccccc1CNc1nc(SCCN2CCOCC2)nc2c1cnn2CC(Cl)c1ccc(Br)cc1` (centres undefined) reads -22.8% (active); that for `CC(=O)NS(=O)(=O)c1ccc(NC(=O)CSC2=NC(c3ccccc3)C(C(C)=O)=C(C)N2)cc1` (centres undefined), 97.4%.

For `COc1csc(/C=N/NC(=O)c2[nH]c3ccc(Br)cc3c2-c2ccccc2)c1`, the growth was -42.8% (active). To `Cc1ccc(N=Nc2c(N)nn3c(-c4cc5cc(Br)ccc5oc4=O)ccnc23)cc1` belongs 83.2%. The result for `O=C(CSc1nnc(-c2ccc(-c3nc4ccccc4[nH]3)cc2)o1)Nc1ccc(Cl)cc1` reads 37.6%. To `COc1cc2c3c(n(CCCNC(C)C)c(=O)c2cc1OC)-c1nc2c(cc1C3=O)OCO2` belongs 71.6%; to `Nc1nn2c(-c3cc4ccccc4oc3=O)ccnc2c1N=Nc1ccccc1`, 108%. As for `COc1cc2oc(-c3cccc(C(=O)Nc4ccc(Cl)cc4)c3)cc(=O)c2c(OCCNC(=O)[C@@H](N)CO)c1OC`, the growth was -29.2% (active). To `CN(C(=O)c1ccc(C(F)(F)F)cc1C(F)(F)F)c1sc2c(c1C#N)CCC(=O)C2` belongs 55.3%; to `COc1ccc(CCC2c3c(cc4c(c3OC)OCO4)CCN2C)cc1` (centres undefined), -37.5% (active); to `COc1cc(C2CC(c3ccc(C(F)(F)F)cc3)=Nc3c(N)nc(N)nc3N2)ccc1Oc1nc(Nc2ccc(F)cc2)nc(N(C)C)n1` (centres undefined), 13.7%. To `COc1cc(C2CC(c3ccc(F)cc3)=Nc3c(N)nc(N)nc3N2)ccc1Oc1nc(Nc2ccc(F)cc2)nc(N(C)C)n1` (centres undefined) belongs 14.4%; to `ClC(Cn1ncc2c(Nc3cccc(Br)c3)nc(SCCN3CCOCC3)nc21)c1ccc(Br)cc1` (centres undefined), -31.9% (active). In the case of `Cc1ccn2c(C(=O)c3ccccc3)cc(-c3cc(-c4ccc(N(C)C)cc4)c(C#N)c(N)n3)c2c1`, the growth is 95.1%. Take `O=c1oc2ccc(-c3ccc(F)cc3F)cc2c(=O)n1-c1ccc(F)c(Cl)c1`: the growth is -40.3% (active). The result for `Nc1nnc(-c2cncc(Br)c2)c(-c2c[nH]c3ccc(Br)cc23)n1` reads 36.7%.

As to `CCCCOc1ccc(Nc2nc3ccccc3nc2Nc2ccc(OCCCC)cc2)cc1`, the growth was 79.7%.

Turning to `O=C(c1ccc(Cl)cc1)C1[C@H](c2ccc(Br)cc2)[C@@H](c2ccccc2)NC12C(=O)Nc1ccc(Br)cc12` (some centres undefined), the growth is -42.8% (active).

Consider `CC1=C(C(=O)OCc2ccccc2)C(c2ccc(-n3cncn3)cc2)n2c(nc3ccccc32)N1` (centres undefined), for which the growth was 8.84% (active). To `O=C(Nc1ccc(Cl)c(C(F)(F)F)c1)N1CCN(c2cc(-c3cn(-c4ccccc4)nc3-c3cccc(O)c3)ccn2)CC1` belongs -34.3% (active); to `CCOc1ccccc1NC(=O)N/C(N)=N/c1nc2ccccc2s1`, -23.4% (active). To `COc1cccc(-c2c(C#N)c(-c3ccc(Cl)cc3)nc3n[nH]c(-c4ccc(Cl)cc4)c23)c1` belongs 7.69% (active); to `COC(=O)c1cc(C(=O)CBr)n2c1ccc1c3ccccc3ccc12`, 49.3%. The result for `O=C(COc1ccc(NC(=O)Nc2ccc(Cl)c(Cl)c2)cc1)N=Nc1c(O)[nH]c2ccc([N+](=O)[O-])cc12` reads 92.4%; that for `NC1=NC(c2ccccc2Cl)N=C(Nc2nn[nH]n2)N1` (centres undefined), 110%; that for `COc1ccc(C(=O)NNC(=O)CSc2nc3sc4c(c3c(=O)n2-c2ccc(Cl)cc2)CCCC4)cc1`, 64.5%. In the case of `CCCCSc1nc(Nc2ccc(/C(C)=N/NC(N)=S)cc2)c(C#N)c(-c2ccccc2)n1`, the growth is 79.3%.
